# Compounds without any hit were thinned out: in the full panel of roughly 83,000, 20% have a hit.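 Activity criterion: percent growth below 10, measured after cells in 96-well plates were exposed to a single compound concentration for 48 hours.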 Unmarked numbers belong to inactive results. The source made the active and inactive calls.
# What was measured:
# Assay in all cases: NCI-60 one-dose screen, 48 h (100 = growth as untreated, 0 = no growth, -100 = all killed)
# Conditions in all cases: 10 µM unless noted
# [1] = tested on: NCI-H23 lung
# [2] = tested on: NCI-H226 lung
# [3] = tested on: NCI-H322M lung
# [4] = tested on: HOP-62 NSCLC
# [5] = tested on: NCI-H460 lung
# [6] = tested on: HOP-92 NSCLC
# [7] = tested on: NCI-H522 lung
# [8] = tested on: A549/ATCC NSCLC
# [9] = tested on: 786-0 renal
# [10] = tested on: COLO 205 colon
# [11] = tested on: DU-145 prostate
# [12] = tested on: K-562 leukemia
# [13] = tested on: MALME-3M melanoma
# [14] = tested on: MDA-MB-231 breast
# [15] = tested on: RXF 393 renal
# [16] = tested on: SF-268 CNS
# [17] = tested on: SF-295 CNS
# [18] = tested on: SF-539 CNS
# [19] = tested on: UACC-257 melanoma
# [20] = tested on: M14 melanoma
SMILES,growth [1],growth [2],growth [3],growth [4],growth [5],growth [6],growth [7],growth [8],growth [9],growth [10],growth [11],growth [12],growth [13],growth [14],growth [15],growth [16],growth [17],growth [18],growth [19],growth [20]
C#Cc1cccc(NC(=O)c2ccccc2NC(=O)CCl)c1,64.4% [8.25 µM],50.1% [8.25 µM],99.3% [8.25 µM],75.8% [8.25 µM],98.3% [8.25 µM],77.4% [8.25 µM],10.6% [8.25 µM],92.7% [8.25 µM],87.5% [8.25 µM],114% [8.25 µM],96.2% [8.25 µM],68.2% [8.25 µM],105% [8.25 µM],111% [8.25 µM],96.7% [8.25 µM],68% [8.25 µM],103% [8.25 µM],93.4% [8.25 µM],98.4% [8.25 µM],83.3% [8.25 µM]
C#CCOc1ccc2ncnc(N3CCN(C(=O)CCl)CC3)c2c1,93.3% [8.25 µM],-15.9% [8.25 µM] (active),99.3% [8.25 µM],85% [8.25 µM],101% [8.25 µM],88.7% [8.25 µM],-59.5% [8.25 µM] (active),100% [8.25 µM],94.5% [8.25 µM],96.1% [8.25 µM],102% [8.25 µM],18.9% [8.25 µM],92.4% [8.25 µM],95.7% [8.25 µM],87.2% [8.25 µM],68.7% [8.25 µM],109% [8.25 µM],91.4% [8.25 µM],90.8% [8.25 µM],61.7% [8.25 µM]
C[n+]1ccccc1/C=C/c1ccc2cccc(O)c2n1,103%,86.8%,136%,91.1%,102%,106%,99.8%,9.6% (active),104%,63.3%,102%,102%,146%,93.3%,48.4%,97.1%,109%,109%,97.5%,103%
COc1cc(C(=O)Oc2ccccc2OC(=O)c2cc(OC)c(OC)c(OC)c2)cc(OC)c1OC,86.8%,107%,108%,88.1%,114%,83.4%,89.6%,85.3%,118%,103%,109%,100%,130%,85.5%,89.5%,84%,115%,88.5%,86.7%,116%

# — PubChem BioAssay (NCI)
